A selection: hits, their analogues and other compounds. The true share with any hit is near 19%.
Lassa entry inh: Lassa virus entry inhibition; hit rate 1.2% among 300,000; Lassa virus pseudotype entry inhibition, cell reporter; Potency, µM (highest dose often 37.9 µM), for the others: at the top dose activity change, negative = inhibition, hits mostly inhibitors; AID 540256; calls by dose curve; tested in HEK293 cells; further: potency means the concentration at half of the fitted maximal effect; on the % scale 0 is the no-effect control and ±100 the full control effect; nearly all actives have a fitted effect of over 50% in size
Pf growth 96h: P. falciparum growth inhibition at 96 hour, primary screen for plastid delayed-death inhibitors | P. falciparum luciferase reporter growth, 96 h | Potency, µM (highest dose often 28.7 µM), inactives show at the highest dose activity change, negative = inhibition, hits mostly inhibitors | hit rate 6.9% among 320,000 | AID 504834; further: potency means the concentration at half of the fitted maximal effect; on the % scale 0 is the no-effect control and ±100 the full control effect
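Readout is luminescence from an integrated firefly luciferase in P. falciparum. Red cells, 2% hematocrit and 0.05% parasitemia final, were cultured with compound through two parasite generations (96 hours) at 37 C, 5% CO2.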
Pf growth 48h: inhibits P. falciparum growth in the first generation, 48 h. Potency, µM (top dose mostly 28.7 µM), for the others: at the top dose activity change, negative = inhibition, usual class: inhibitors. hit rate 5.9% among 310,000. P. falciparum luciferase growth in erythrocytes, 48 h; further: potency means the concentration at half of the fitted maximal effect; on the % scale 0 is the no-effect control and ±100 the full control effect
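Firefly luciferase activity from engineered P. falciparum reports growth; inhibitors lower the luminescent signal. Cultures contained 2% hematocrit erythrocytes at 0.1% final parasitemia.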
Cycloheximide cs: affects cycloheximide protein synthesis inhibition readout, counter-screen; cell reporter, cycloheximide protein synthesis inhibition counterscreen; max response, %; hit rate 12% among 300,000; in the data active means max response mostly above about 13%, no sharp cut-off; inactive means mostly below about 14%; further: read at 38.3 µM for the half of the compounds with a filed dose; 0% is about no effect
Shiga toxin inh: Shiga toxin inhibition; hit rate 9.2% among 290,000; Vero cells, Shiga toxin protein synthesis inhibition reporter; inhibition, % at 38.7 µM; AID 2315; in the data active means inhibition mostly above about 28%, no sharp cut-off; inactive means mostly below about 43%; further: 0% is about no effect
Marburg entry inh: Marburg virus entry inhibition; Marburg virus pseudotyped entry inhibition, cell reporter; Potency, µM (titrated, usually from 37.8 µM), for inactives: at the highest dose activity change, negative = inhibition, most hits filed as inhibitors; hit rate 1.8% among 300,000; calls by dose curve; tested in HEK293 cells; further: potency means the concentration at half of the fitted maximal effect; on the % scale 0 is the no-effect control and ±100 the full control effect
* hit, by the source's call; ? = inconclusive; nt = not tested or not shown; [ ] = another dose, or the depositor's remark. Unless noted, the call rests on the fitted dose curve; in most records, active means well fitted inhibition curve with a large enough effect; inconclusive means small, poorly fitted or top-dose-only effect, or another doubt; inactive means no such curve, though single readings can be large or run the other way.

SMILES	Lassa entry inh	Pf growth 96h	Pf growth 48h	Cycloheximide cs	Shiga toxin inh	Marburg entry inh
COCCN(CCOC)c1ncnc2c1cnn2-c1ccc(Cl)cc1	-3.2%	0.0%	106.6%	59.6*	76.3*	-2.0%
Cc1ccc(C(=O)N/N=C/c2cc(Br)ccc2O)cn1	nt	7.3%	?	15.6*	nt	nt
CN(CCO)c1ccc(C=NNc2ccc([N+](=O)[O-])cc2S(=O)(=O)Nc2ccccc2C(=O)O)cc1	-8.5%	nt	nt	nt	nt	?
CCN(CC)Cc1cc(C(=O)O)c(C)o1	17.1%[46.1 µM]	?	40.7%	13.4*	53.3*	1.6%[46.1 µM]
CCN(c1ccccc1)S(=O)(=O)c1ccc(Cl)c(C(=O)O)c1	-18.8%[46.1 µM]	-1.5%	-26.3%	-1.3	-5.4	-16.3%[46.1 µM]
CCOC(=O)N1CCC(N2C(=O)c3ccccc3C2Nc2cc(C)cc(C)c2)CC1 (stereo not drawn)	?	?	?	1.2	-15.5	?
NS(=O)(=O)c1cccnc1Nc1cccc(C(F)(F)F)c1	?	23.6%	14.8%	4.6	46.6	-4.2%
O=C(CN(C(=O)Cn1nnc(-c2ccccc2F)n1)c1cccc2c1CCCC2)NCc1ccccc1	-11.3%	?	?	-3.0	1.4	?
CCc1c(-c2ccccc2)nc2nc(C)c(C)nn12	nt	-4.6%	nt	-2.9	-8.5	nt
CC(=O)Nc1nc2ccccc2n1Cc1ccc(Cl)cc1	nt	?	2.94µM*	-1.9	34.7	nt
O=C(N/N=C/c1ccncc1)c1cccc(N/N=C/c2ccncc2)c1	11.9%	?	-14.7%	3.0	15.5	?
O=c1ccc(-c2ccccc2)nn1Cc1ccc(F)cc1	nt	?	8.3%	9.8	23.0	nt
COc1ccccc1NC(=O)C1CCCN1S(=O)(=O)c1cccc2nsnc12 (stereo not drawn)	nt	?	-0.8%	-2.6	-3.5	nt
O=C(NCCc1ccc(Cl)cc1)c1ccc2c(c1)OCO2	-30.5%[46.1 µM]	110.3%	134.9%	43.0*	83.4*	?
COc1ccc(C(=O)Nc2nc3cc(OC)c(OC)cc3c(=O)[nH]2)cc1	-17.8%	-3.2%	-4.6%	-3.4	18.4	?
CC(=O)c1ccc(N2CCN(S(=O)(=O)c3cn(C)cn3)CC2)cc1	?	?	16.5%	1.4	32.0	8.6%[46.1 µM]
Clc1ccccc1OCCCOc1cccc2cccnc12	?	-74.3%	11.8%	37.4*	nt	?
CCOC(=O)CN(Cc1sccc1C)C(=O)Nc1cccc(OC)c1	12.7%	32.7%	46.4%	12.0*	48.2*	?
COc1ccc(S(=O)(=O)Nc2ccc(Cc3ccncc3)cc2)cc1OC	?	-19.9%	-2.6%	-7.3	-6.1	1.41µM*
CCOc1ccc(CCNC(=O)c2cn(C)c3ccc(S(=O)(=O)N4CCCCC4)cc3c2=O)cc1OCC	6.1%[46.1 µM]	nt	nt	nt	nt	-60.0%[46.1 µM]
O=C(O)CC(C(=O)O)N1C(=O)/C(=C/C=C/c2ccco2)SC1=S (stereo not drawn)	nt	40.9%	37.7%	-2.0	-10.5	nt
Cc1cc2ncn(-c3ncnc4sc(C)c(C)c34)c2cc1C	-28.8%	-10.0%	-7.2%	-3.9	-46.7	-29.4%
NC(C(=O)O)C(O)c1ccc(O)c(O)c1 (stereo not drawn)	?	?	?	nt	nt	1.25µM*
COc1ccc(Nc2cc(Nc3cc(OC)c(OC)c(OC)c3)ncn2)cc1	-11.0%	6.0%	?	-1.7	-3.9	15.8µM*
c1ccc(-c2nc3nonc3c3nc4ccccc4n23)cc1	-12.4%	13.1µM*	-4.8%	-1.8	-19.7	2.2%
SMILES	Lassa entry inh	Pf growth 96h	Pf growth 48h	Cycloheximide cs	Shiga toxin inh	Marburg entry inh
O=C(c1cc(-c2ccc3c(c2)OCO3)on1)N1CCN(c2ccccc2)CC1	-28.8%	?	249.2%	56.4*	61.5*	?
Cc1ccc(-c2nc(C)c(C(=O)O)s2)cc1	?	129.8%	277.2%	20.8*	37.2	?
CC(Cc1ccccc1)/[N+]([O-])=C\c1ccc(C(F)(F)F)cc1 (stereo not drawn)	nt	99.1%	54.5%	nt	nt	nt
CCC(=O)Nc1sc2c(c1C#N)CCC2	nt	?	21.9%	5.6	28.8	1.4%[46.1 µM]
O=C(NNC(=O)c1ccccc1O)c1cccc(Br)c1	nt	2.9%	81.7%	25.4*	51.4*	nt
O=C(NC(=S)Nc1ccc(N2CCOCC2)cc1)c1ccccc1	-2.9%	33.0%	216.1%	15.6	41.7	?
CCOc1ccc(S(=O)(=O)N2CCC(C(=O)N3CCCCCC3)CC2)cc1C	?	-21.4%	0.8%	-1.5	5.0	?
Cc1cc(N2CCOCC2)n2nc(-c3cccc(F)c3)cc2n1	2.3%	-5.2%	6.7%	-2.0	1.4	-22.6%
Cc1ccc2c(COC(=O)c3cnc(C)cn3)cc(=O)oc2c1	nt	17.3%	25.5%	-1.0	2.8	1.2%
O=C(O)Cc1ccc(C(=O)c2cccs2)s1	7.4%	10.4µM*	18.2%	16.2	27.2	-12.7%[46.1 µM]
CCOC(=O)c1c(N)sc(C(O)(C(F)(F)F)C(F)(F)F)c1-c1ccc(Cl)cc1	1.7%	?	nt	-3.6	7.7	?
O=C(OCC(=O)N1CCCCC1)c1n[nH]c(=O)c2ccccc12	7.6%	32.5%	-23.4%	nt	nt	-1.7%[46.1 µM]
CC(C)(C)c1ccc(C(=O)N/N=C/c2cccc(Cl)c2)cc1	-14.3%	13.1µM*	nt	20.5	27.1	-23.3%
Cc1ccc(Cn2nc(C(=O)Nc3ccc(Br)cc3)cc2C)cc1	?	42.8%	-17.0%[0.00184 µM]	53.9*	154.2*	?
Cc1cc(S(=O)(=O)Nc2ccc(C(=O)NCC(c3ccco3)N3CCCCC3)cc2)ccc1F (stereo not drawn)	9.2%	?	?	nt	nt	-6.9%
COc1cc2c(cc1C(F)(F)F)N(C(=O)Nc1cc(F)cc(-c3cccnc3)c1)CC2	nt	nt	nt	nt	nt	1.26µM*
CC(C)Cc1nc2sc3c(NCc4ccco4)ncnc3c2c2c1COC(C)(C)C2	-7.1%	?	?	18.0	-5.8	?
CCN(C(=O)Cn1c(=O)n2nc(CCn3nc(C)cc3C)nc2c2ccccc21)c1cccc(C)c1	4.3%[14.3 µM]	2.62µM*	31.2%	-1.6	-12.5	18.2%
Cc1cccc(OCC(=O)O/N=C(\N)c2ccccn2)c1	25.7%	68.6%	132.5%	51.6*	62.5*	31.1%
CCOC(=O)Cn1cc(/C=N/NC(=O)c2ccc(C#N)cc2F)c2ccccc21	-14.3%	-27.7%	nt	6.7	0.8	4.2%
CC(=O)Nc1ccc(/C=N/Nc2nc3ccccc3[nH]2)cc1	nt	?	1.85µM*	49.9*	61.5*	1.0%
COc1cccc2c1OCC(CN1CCN(Cc3ccccc3F)C(CCO)C1)=C2 (stereo not drawn)	nt	?	?	-0.1	2.0	nt
O=S(=O)(c1ccccc1)n1ccc(-c2cnc(-c3ccccc3)s2)n1	1.9%	75.6%	-0.1%	10.5*	31.4	0.5%

High-throughput results deposited in PubChem BioAssay by National Center for Advancing Translational Sciences (NCATS).
